In PubChem BioAssay AID2100 (National Center for Advancing Translational Sciences (NCATS), 2009):
The campaign covered roughly 300,000 compounds. About 1,200 (0.4%) were called active. Not shown: some 3% with an inconclusive outcome. For the sample, actives were picked, then their nearest neighbours and some compounds at random. Values without a mark were called inactive. Calls follow the shape of the dose curve; as a rule, active = well fitted inhibition curve with a large enough effect; inconclusive = small, poorly fitted or top-dose-only effect, or another doubt; inactive = no such curve, though single readings can be large or run the other way.

target: Lysosomal alpha-glucosidase (Homo sapiens) (UniProt P10253); test: qHTS Assay for Inhibitors and Activators of Human alpha-Glucosidase Cleavage of Glycogen; conditions: recombinant GAA, glycogen substrate, Amplex Red glucose oxidase fluorescence; series mostly up to 76.3 µM; activity change, negative = inhibition: at the top concentration;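 also: the screen sought inhibitors and activators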;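 as to activity change, negative = inhibition: 0% = full enzyme reaction and -100% = no-enzyme basal signal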
Method in brief: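 Natural-substrate format: glycogen cleavage by 4 nM human enzyme, glucose read by Amplex Red coupling (Ex 573, Em 610 nm). Normalized to enzyme and no-enzyme controls.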
Potency is read from the fitted curve at half-maximal effect.

Row | Structure (SMILES) | activity change, negative = inhibition | Potency
1 | Cc1nc2nc(NCc3cccc(Br)c3)[nH]n2c(=O)c1Cc1ccccc1 | 6.3% | 
2 | O=C(N/N=C/c1ccc(O)c(O)c1)C1c2ccccc2Oc2ccccc21 |  | 14.1 µM (active)
3 | CSc1nc(-c2ccccc2Cl)nc2c1Cc1c(CO)cnc(C)c1O2 | 11.9% | 
4 | Cc1cc(NC(=O)C2CCC(CNS(=O)(=O)c3ccc(Br)s3)CC2)ccc1Br (centres undefined) | -16.1% | 
5 | CC1=C(C(=O)OCC2CCCCC2)C(c2c(F)cccc2Cl)CC(=O)N1 (centres undefined) | 14.2% | 
6 | CC(C)C(=O)Nc1nc2c(s1)CC(C(C)(C)C)CC2 (centres undefined) | 14.5% | 
7 | CCCOc1ccc(N/C=C/C(=O)C(C)(C)C)cc1 |  | 31.6 µM (active)
8 | C=CC[n+]1c(-c2ccc(C)cc2)csc1NNC(=O)Nc1ccccc1 |  | 25.1 µM (active)
9 | Cn1cnc([N+](=O)[O-])c1Nc1ccccc1O |  | 7.88 µM (active)
10 | CCc1ccc(NC(=O)N2CCN(c3ccccc3)CC2)cc1 | -8.22% [at 76.4 µM] | 
11 | CCc1ccc(NC(=O)CCS(=O)(=O)c2cc3c(cc2Cl)NC(=O)CO3)cc1 | 7.29% | 
12 | CCN(CCCNC(=O)c1cc2cc3cc(OC)ccc3nc2s1)c1ccccc1 | -9.2% | 
13 | O=C(Nc1ccc2nc(SCCOc3ccccc3)sc2c1)c1ccco1 | -5.61% | 
14 | O=[N+]([O-])c1ccc(N/N=C/c2ccccc2)cc1 | -6.86% [at 76.4 µM] | 
15 | CC(=O)c1ccc(NC(=O)Nc2ccc([N+](=O)[O-])cc2C)cc1 | 3.84% [at 76.4 µM] | 
16 | CCN(CC)S(=O)(=O)c1ccc(N2CCOCC2)c(C(=O)O)c1 | 1.48% [at 76.4 µM] | 
17 | COc1cc(OC)cc(C(=O)Nc2cc3nn(-c4ccccc4)nc3cc2Cl)c1 | 0.391% | 
18 | Nc1ccc(-c2sc(N)nc2-c2ccccc2)cc1 |  | 14 µM (active)
19 | O=C(Nc1nc2c(s1)CCCC2)c1ccccc1F | -6.45% | 
20 | Cc1cc(C)n2nc(C(=O)NC(C)(C)C)nc2n1 | 6.76% [at 76.4 µM] | 
21 | COc1ccccc1NC(=O)Cn1cnc2ccc(S(=O)(=O)N3CCC(C)CC3)cc2c1=O | 7.07% | 
22 | CCOc1ccc2nc(N3CCCC(C(=O)Nc4cc(C)ccc4C)C3)sc2c1 (centres undefined) | -4.5% | 
23 | Cc1ccc(Nc2nnc(SCc3ccccc3)s2)cc1 | 4.5% [at 76.4 µM] | 
24 | COc1cc(SC)ccc1C(=O)Nc1nc(C)cs1 | 5.05% [at 76.4 µM] | 
25 | CCC(C)(C)NC(=O)C1c2ccccc2Oc2ccccc21 | -10.9% [at 76.4 µM] | 
26 | Cc1cc(C)n2nc(C(=O)N3CCN(Cc4ccc5c(c4)OCO5)CC3)nc2n1 | -7.58% [at 76.4 µM] | 
27 | CCOc1ccc(N(CC)S(=O)(=O)N2CCCC(C(=O)NCc3ccc(Cl)cc3)C2)cc1 (centres undefined) | -6.48% | 
28 | CNC(=S)Nc1ccc([N+](=O)[O-])cc1 | 1.96% [at 76.4 µM] | 
29 | Cc1c(NS(=O)(=O)c2ccc(Cl)cc2)c(=O)n(-c2ccccc2)n1C | 7.58% | 
